The text below walks through data of PubChem BioAssay (NCI).

The panel holds about 83,000 compounds, 20% with a hit somewhere; the sample as a whole holds those more often.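 The endpoint reported here, percent growth, reads 100 for growth as untreated, 0 for no net growth and -100 for all cells dead.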 Unmarked numbers belong to inactive results. The source made the active and inactive calls. Rule for the calls: active = growth percent below 10; inactive = the rest.

Test systems include SK-MEL-2 melanoma; EKVX NSCLC; SN12C renal; UO-31 renal; TK-10 renal; ACHN renal; CAKI-1 renal; A498 renal; CCRF-CEM leukemia; MOLT-4 leukemia; SR leukemia; RPMI-8226 leukemia; OVCAR-8 ovarian; OVCAR-5 ovarian; OVCAR-4 ovarian; SK-OV-3 ovarian; IGROV1 ovarian; OVCAR-3 ovarian; HS 578T breast; NCI/ADR-RES ovarian.
What all share (assay): NCI-60 one-dose screen, 48 h (100 = growth as untreated, 0 = no growth, -100 = all killed)
What all share (conditions): 10 µM unless noted

`O=C(NO)c1ccc(CNc2cccc3nc(C4CC4)n(-c4ccccc4)c(=O)c23)cc1`: the growth was 53.7% in the assay with SK-MEL-2 melanoma; 42.2% in the assay with EKVX NSCLC; 15.5% in the assay on SN12C renal; 3.57% (active) in the assay with UO-31 renal; 13.6% with TK-10 renal; 3.75% (active) in the assay with ACHN renal. Further, the growth in the assay on CAKI-1 renal is 7.51% (active); in the assay on A498 renal, 13.7%; with CCRF-CEM leukemia, -13.3% (active); with MOLT-4 leukemia it was -21.7% (active); with SR leukemia it was 1.62% (active); in the assay with RPMI-8226 leukemia it was -26.6% (active). Besides, the growth in the assay on OVCAR-8 ovarian is -15.4% (active); in the assay with OVCAR-5 ovarian it was 35.7%; in the assay with OVCAR-4 ovarian, 11.5%; in the assay with SK-OV-3 ovarian, 16%; in the assay with IGROV1 ovarian it was 8.21% (active); in the assay with OVCAR-3 ovarian, 0.886% (active). The growth in the assay with HS 578T breast is 39.8%; in the assay on NCI/ADR-RES ovarian, -10.7% (active).

`CC(C)CC(=O)C(CCc1ccccn1)C(C)C` (stereo not given): the growth with SK-MEL-2 melanoma is 103%; in the assay with EKVX NSCLC, 99.4%; with SN12C renal it was 107%; in the assay with UO-31 renal it was 103%; in the assay on TK-10 renal, 102%; with ACHN renal it was 101%. The growth is 79% with CAKI-1 renal; 91.8% in the assay with A498 renal; 97.2% with CCRF-CEM leukemia; 108% in the assay with MOLT-4 leukemia; 108% with SR leukemia; 95.8% in the assay with RPMI-8226 leukemia. In addition, the growth with OVCAR-8 ovarian was 105%; in the assay on OVCAR-5 ovarian, 105%; in the assay with OVCAR-4 ovarian, 111%; with SK-OV-3 ovarian, 120%; with IGROV1 ovarian, 114%; in the assay with OVCAR-3 ovarian, 118%. In addition, the growth with HS 578T breast was 97.8%; in the assay on NCI/ADR-RES ovarian it was 102%.

Turning to `CN(C)CC(=O)c1ccc2cc(Br)c3ccccc3c2c1`, the growth is 61.3% in the assay on SK-MEL-2 melanoma; 89.7% with EKVX NSCLC; 72.6% in the assay on SN12C renal; 36% in the assay on UO-31 renal; 72.7% in the assay with TK-10 renal; 59.7% with ACHN renal. The growth was 75.4% in the assay on CAKI-1 renal; 42.2% in the assay with A498 renal; 71.3% in the assay on CCRF-CEM leukemia; 40.3% in the assay with MOLT-4 leukemia; 13.4% in the assay with SR leukemia; 46.9% with RPMI-8226 leukemia. Also, the growth in the assay on OVCAR-8 ovarian was 57.9%; with OVCAR-5 ovarian, 83.7%; with OVCAR-4 ovarian, 72.2%; in the assay on SK-OV-3 ovarian, 69.7%; with IGROV1 ovarian, 38.5%; with OVCAR-3 ovarian it was 85.8%. Moreover, the growth is 55.4% in the assay with HS 578T breast and 72.8% in the assay on NCI/ADR-RES ovarian.

For the compound `O=C(Nc1ccc(Br)cc1)Nc1cccc(Br)c1`, the growth in the assay on SK-MEL-2 melanoma is 26%; with EKVX NSCLC, 41%; in the assay on SN12C renal, 32.5%; in the assay on UO-31 renal, 34.9%; in the assay on TK-10 renal it was 29.2%; in the assay on ACHN renal, 14.9%. Further, the growth with CAKI-1 renal is 50.3%; in the assay on A498 renal it was 21.4%; in the assay on CCRF-CEM leukemia, 15.6%; in the assay on MOLT-4 leukemia, 1.92% (active); in the assay with SR leukemia, 38%; in the assay on RPMI-8226 leukemia, 8.97% (active). Further, the growth with OVCAR-8 ovarian was 48.8%; in the assay with OVCAR-5 ovarian, 76.8%; with OVCAR-4 ovarian, 28.8%; in the assay with SK-OV-3 ovarian it was 75.2%; in the assay on IGROV1 ovarian it was 25.5%; in the assay with OVCAR-3 ovarian, 16.2%. For the same compound, the results for the growth in the assay on HS 578T breast and in the assay on NCI/ADR-RES ovarian were 76% and 46.4%, respectively.

Regarding `C#CCNc1nc(NCCNC(=O)CCl)nc(N(C)CCCCc2ccccc2)n1`, the growth in the assay on SK-MEL-2 melanoma is 98.9%; in the assay with EKVX NSCLC, 102%; with SN12C renal, 77.1%; in the assay on UO-31 renal it was 82.4%; in the assay on TK-10 renal, 97.7%; in the assay on ACHN renal, 100%. Further, the growth was 95.2% in the assay on CAKI-1 renal; 99.2% with A498 renal; 23.8% with CCRF-CEM leukemia; 43.3% in the assay on MOLT-4 leukemia; 62.1% with SR leukemia; 89.2% in the assay with RPMI-8226 leukemia. For the same compound, the growth with OVCAR-8 ovarian was 101%; with OVCAR-5 ovarian, 109%; in the assay on OVCAR-4 ovarian it was 96.6%; with SK-OV-3 ovarian, 101%; in the assay with IGROV1 ovarian it was 78.9%; in the assay with OVCAR-3 ovarian, 94.3%. Further, the figures for the growth with HS 578T breast and in the assay on NCI/ADR-RES ovarian were 94.2% and 102%, respectively.

On to `N/C(=N\OC(=O)c1ccccc1)C(C(=O)NOC(=O)c1ccccc1)C1CCCCC1` (stereo not given), for which the growth with SK-MEL-2 melanoma is 121%; with EKVX NSCLC, 66.8%; with SN12C renal it was 89.1%; with UO-31 renal it was -50.5% (active); in the assay with TK-10 renal it was 92.6%; in the assay with ACHN renal, 25.6%. Also, the growth with CAKI-1 renal is -55.3% (active); with A498 renal it was 86.2%; in the assay on CCRF-CEM leukemia, 30%; in the assay with MOLT-4 leukemia, 55.9%; with SR leukemia, 4.57% (active); in the assay with RPMI-8226 leukemia, 41.5%. For the same compound, the growth with OVCAR-8 ovarian is 65.8%; in the assay on OVCAR-5 ovarian it was 92.2%; with OVCAR-4 ovarian it was 72.8%; in the assay on SK-OV-3 ovarian, 108%; in the assay with IGROV1 ovarian it was -56.2% (active); in the assay on OVCAR-3 ovarian, 66.9%. The values for the growth in the assay with HS 578T breast and with NCI/ADR-RES ovarian were 26.7% and 45.2%, respectively.

`COc1cc(CN(CCC(O)N2CCCC2=O)Cc2ccc3c(c2)OCO3)cc(OC)c1OC` (stereo not given): the growth was 94.5% in the assay on SK-MEL-2 melanoma; 107% with EKVX NSCLC; 105% in the assay on SN12C renal; 78.1% with UO-31 renal; 112% in the assay with TK-10 renal; 100% with ACHN renal. The growth is 97.1% in the assay with CAKI-1 renal; 118% in the assay on A498 renal; 98.3% with CCRF-CEM leukemia; 85.2% with MOLT-4 leukemia; 86.3% with SR leukemia; 98.7% in the assay on RPMI-8226 leukemia. For the same compound, the growth in the assay on OVCAR-8 ovarian was 100%; in the assay with OVCAR-5 ovarian, 98.5%; in the assay with OVCAR-4 ovarian, 108%; with SK-OV-3 ovarian, 102%; in the assay with IGROV1 ovarian it was 95%; in the assay with OVCAR-3 ovarian it was 105%. For the same compound, the growth with HS 578T breast and in the assay with NCI/ADR-RES ovarian was 103% in each case.

With `Cc1nc(N)nc2c1CCC(Nc1ccccc1)S2` (stereo not given), the growth is 102% in the assay on SK-MEL-2 melanoma; 103% with EKVX NSCLC; 101% in the assay with SN12C renal; 79.2% with UO-31 renal; 105% in the assay with TK-10 renal; 102% in the assay on ACHN renal. In addition, the growth in the assay on CAKI-1 renal is 94%; with A498 renal, 97%; in the assay on CCRF-CEM leukemia, 90.9%; in the assay on MOLT-4 leukemia, 90.2%; with SR leukemia it was 59.2%; in the assay with RPMI-8226 leukemia it was 113%. Further, the growth was 103% in the assay with OVCAR-8 ovarian; 100% in the assay with OVCAR-5 ovarian; 114% in the assay with OVCAR-4 ovarian; 109% in the assay with SK-OV-3 ovarian; 111% in the assay on IGROV1 ovarian; 108% in the assay with OVCAR-3 ovarian. In addition, the growth in the assay with HS 578T breast is 103%; in the assay with NCI/ADR-RES ovarian, 104%.
